HCV inhibitor – qHTS Assay for Inhibitors of Hepatitis C Virus (HCV); Huh7.5.1 HCVcc-Cre infection, luciferase reporter, 44 h; Potency, µM (highest dose often 41.8 µM), for inactives: at the highest dose activity change, negative = inhibition, hits mostly inhibitors; hit rate 3.4% among 340,000; AID 651820, 2012
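1,000 cells/well; 4 h culture; + compound; + HCVcc-Cre (~0.5 moi); 44 h; luciferase substrate, RT 15 min; read 15 sec.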
AMA1 RON2 block – qHTS for Inhibitors of AMA1-RON; Towards Development of Antimalarial Drug Lead: Primary Screen; Plasmodium falciparum AMA1 (3D7) - RON2 peptide interaction; AlphaScreen AMA1-biotinylated RON2 peptide binding; Potency, µM (series often up to 58.2 µM), without a hit: top-dose activity change, negative = inhibition, usual class: inhibitors; hit rate 0.2% among 360,000; AID 720542, 2013;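 also: 0% = vehicle wells and -100% = peptide control; nearly all actives have a fitted effect of over 45% in size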
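AMA1 (3D7) with his tag at 25 nM final met compounds first, then biotinylated RON2 peptide at 25 nM; detection used donor plus acceptor beads, 10 µg/mL apiece, read by AlphaScreen after 30 min at room temperature.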
Pf growth 96h – Primary qHTS for delayed death inhibitors of the malarial parasite plastid, 96 hour incubation | P. falciparum luciferase reporter growth, 96 h | hit rate 6.9% among 320,000 | Potency, µM (titrated, usually from 28.7 µM), for inactives: at the top dose activity change, negative = inhibition, usual class: inhibitors
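Plates of compound plus infected erythrocytes (2% hematocrit, 0.05% parasitemia final) incubate 96 hours, 37 C, 5% CO2. Detection reagent added; reduced luminescence from the parasites' luciferase reporter flags inhibition.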
Pf growth 48h – Primary qHTS for delayed death inhibitors of the malarial parasite plastid, 48 hour incubation; P. falciparum luciferase growth in erythrocytes, 48 h; Potency, µM (doses to about 28.7 µM), for inactives: top-dose activity change, negative = inhibition, usual class: inhibitors; hit rate 5.9% among 310,000; AID 504832, 2011
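Luciferase-expressing parasites in RBCs, 2% Hct / 0.1% parasitemia final; RPMI 1640 + 0.5% Albumax; 37 C, 5% CO2, one generation; luminescence read-out, lower signal = inhibition.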
Starred values were filed as active, the others as inactive; ? = inconclusive; . = not tested or not shown; [ ] = another dose, or the depositor's remark. In the library only some 11% were active in any assay of this set; here they are far more common. Calls follow the shape of the dose curve; as a rule, active = well fitted curve in the direction sought with a large enough effect; inconclusive = small, poorly fitted or top-dose-only effect, or another doubt; inactive = no such curve, though single readings can be large; an effect the other way counts as inactive or inconclusive. Unless noted, % is scaled to controls: 0 for no effect and ±100 for the full control effect; potency is read from the fitted curve at half-maximal effect.

SMILES	HCV inhibitor	AMA1 RON2 block	Pf growth 96h	Pf growth 48h
COc1cc(C2CC(=O)Oc3c(C(CCN4CCCC(C)C4)c4ccc(N(C)C)cc4)c(OC)cc(OC)c32)cc(OC)c1OC (centres undefined)	16.0%	-26.6%	?	13.1µM*
Cc1cc(Nc2cccc(Cl)c2)nc(NCc2ccccc2)n1	?	-0.4%	0.465µM*	0.738µM*
CCCOc1ccc(CN(CCO)CCO)cc1[N+](=O)[O-]	8.0%	-5.4%	?	?
COc1ccccc1NC(=O)c1cn(C)c(=O)c2cc(OC)c(OC)cc12	-1.7%	12.8%	8.28µM*	21.8%
CC(=O)NC(Cc1ccc(N(CCCl)CCCl)cc1)C(=O)NC(C(=O)O)C(C)C (centres undefined)	-11.2%	-14.9%	-41.2%	-0.3%
CC1(C)CC(=O)C=C(c2n[nH]nc2C2CC2)C1	.	-3.1%	.	.
Cc1ccc(S(=O)(=O)N2CCCOC2CNC(=O)C(=O)NCc2ccc3c(c2)OCO3)cc1 (centres undefined)	-24.8%	2.4%	-12.9%	-3.9%
COc1ccc(Nc2ncc(C(=O)N3CCN(c4ccc(F)cc4)CC3)c3ccccc23)cc1	11.2µM*	-5.5%	1.85µM*	?
COc1ccc(NC(=O)COC(=O)CN2C(=O)c3ccccc3C2=O)cc1	6.0%	-4.1%	8.4%	0.9%
O=C(c1ccccc1)N1CCN(CC(O)COc2cccc3ccccc23)CC1 (centres undefined)	14.8%	-2.2%	-0.3%	?
O=C(CN1CCN(c2ccccc2F)CC1)N1N=CCC1c1ccccc1 (centres undefined)	?	9.2%	22.6%	-8.3%
CC1CC(C)CN(C(=O)CCCn2c(=O)c3cccn3c3cccnc32)C1 (centres undefined)	-15.8%	-5.1%	11.7µM*	?
COC(=O)C1(C)NC(c2cccc(C)c2)C2C(=O)N(c3ccccc3)C(=O)C21 (centres undefined)	.	2.6%	.	.
Cc1cc(NC(=O)CCSc2nc(-c3ccco3)cc(C(F)(F)F)n2)n(-c2ccccc2)n1	?	0.8%	-16.4%	11.7µM*
CN1C(=O)N(C)C(=O)C2(Cc3cc(NC(=O)c4ccccc4)ccc3N3CCCC32)C1=O (centres undefined)	7.8%	-2.8%	10.4µM*	9.28µM*
COC(CNC(=O)c1cc(-c2ccncc2)nc2ccc(S(=O)(=O)N3CCOCC3)cc12)OC	-3.3%	-5.1%	-15.5%	8.1%
N#CC1(Nc2cccc(Cl)c2)CCCC1	15.8%	3.4%	.	.
O=S(=O)(c1cnc(Cl)c(Br)c1)N1CCN(c2ncccn2)CC1	-7.8%	-6.5%	?	73.6%
COc1ccc(C(=O)N(C)C2CCCN(Cc3ccccc3F)C2)cc1C (centres undefined)	?	5.1%	5.22µM*	?
CC(=O)Nc1c(C(N)=O)oc2ccc(Cl)cc12	1.8%	2.7%	-0.3%	22.4%
COc1ccc(NC(=O)COc2ccccc2C#N)c(S(=O)(=O)N2CCCCC2)c1	10µM*	0.7%	?	.
CN1CCN(c2ccc(C(F)(F)F)cc2NC(=O)Nc2ccccc2)CC1	?	3.6%	1.47µM*	.
COc1ccc(C(CNC(=O)c2ccc(OC)c(S(=O)(=O)N3CCCC3)c2)N2CCCC2)cc1 (centres undefined)	-24.1%	-6.4%	10.4µM*	?
CCOc1ccccc1CNC(=O)Cn1ccc2cc(S(=O)(=O)N3CCCC3)ccc21	?	4.0%	13.1µM*	?
CN1c2ccccc2Oc2nnc(Cl)cc21	-1.4%	2.3%	4.4%	26.3%
SMILES	HCV inhibitor	AMA1 RON2 block	Pf growth 96h	Pf growth 48h
Cc1cc(N/N=C/c2cccc(F)c2)nc(NCc2ccccc2)n1	-23.1%	-25.0%	?	?
O=[N+]([O-])c1cc(C=NN2CCCCCC2)ccc1Cl	?	14.1µM*	.	.
CCCCCCCC/C=C\CCCCCCCC(=O)NCCO	2.8%	7.8%	2.62µM*	2.94µM*
CC1CCN(CCCNC(=O)c2coc3nc4ccccc4nc23)CC1	27.2%	10.7%	38.2%	?
O=C(OCc1cccc(F)c1)c1ccc2c(=O)n3c(nc2c1)CCC3	?	3.9%	?	0.0%
CC(C)c1c(C(=O)N/N=C/c2ccc(C(F)(F)F)cc2)nnn1-c1nonc1N	5.62µM*	6.9%	?	?
CC(=O)c1cnc(-c2ccccn2)s1	3.1%	110.9%	?	10.4µM*
CC(C)CC(=O)Nc1nnc(SCC(=O)Nc2nccs2)s1	.	-8.9%	56.8%	-3.2%
Cc1cc(C)cc(OCC(O)CN2CCC(CN3C(=O)c4cccc5cccc(c45)C3=O)CC2)c1 (centres undefined)	2.24µM*	-14.2%	29.5%	9.5%
O=C(CCc1nnc2ccc(NCc3ccco3)nn12)N1CCN(c2ccccc2F)CC1	-5.5%	-3.4%	9.28µM*	-5.0%
CCOC(=O)CN(C(=O)CSc1nnc(COc2ccc(OC)cc2)n1C)c1ccccc1	20.9%	29.3%	11.7µM*	?
CCOC(=O)c1ccc(-n2c(N)c(C(=O)NCc3ccco3)sc2=S)cc1	4.3%	-28.9%	12.7%	?
O=C1CCC(=O)N1Cc1c(Cl)cccc1Cl	29.3%	5.2%	3.2%	24.7%
COc1ccc(/C=C2\CCC(C3CCCC3)C2=O)cc1OC (centres undefined)	-24.3%	-0.6%	-1.8%	-20.4%
CCN1CCC(O)(C(C(=O)O)c2ccccc2)CC1 (centres undefined)	-13.2%	-17.4%	.	.
Cn1ccc2c(-c3cccc(C=O)c3)cc3c(c21)C1CCC3O1 (centres undefined)	.	-21.4%	.	.
O=C(Cn1c2ccccc2c(=O)c2ccccc21)N/N=C/c1ccc(N2CCCC2)c([N+](=O)[O-])c1	?	5.5%	41.6%	25.3%
CN(C)CCCn1c(N)c(S(=O)(=O)c2ccccc2)c2nc3ccccc3nc21	-6.4%	-8.7%	-27.8%	-17.3%
CC12CCC(=O)N1C(C(=O)N1CCN(S(=O)(=O)c3ccc(Br)cc3Cl)CC1)CS2 (centres undefined)	?	-15.5%	?	?
COc1ccc(CC(=O)N(Cc2ccccc2)c2ccc(C)cc2)cc1S(=O)(=O)N1CCOCC1	-9.5%	65.5%	13.1µM*	?
CC(=O)Nc1ccccc1Nc1cc(C#N)c(C#N)cc1[N+](=O)[O-]	?	10.4%	7.38µM*	?
Cc1cc(NC(=O)CCSc2nc(-c3ccco3)cc(C(F)(F)F)n2)no1	?	-14.2%	.	-23.7%

Source: PubChem
